Among the test systems are HCT-15 colon; HT29 colon; SNB-75 CNS; SNB-19 CNS; U251 CNS; PC-3 prostate; SK-MEL-5 melanoma; UACC-62 melanoma; LOX IMVI melanoma; SK-MEL-28 melanoma; SK-MEL-2 melanoma; EKVX NSCLC; SN12C renal; UO-31 renal; TK-10 renal; ACHN renal; CAKI-1 renal; CCRF-CEM leukemia; MOLT-4 leukemia; A498 renal.
Common to all, as to experiment: NCI-60 one-dose screen, 48 h (100 = growth as untreated, 0 = no growth, -100 = all killed)
What all share (settings): 10 µM unless noted

Each structure is given as a SMILES string. The panel holds about 83,000 compounds, 20% with a hit somewhere; the sample as a whole holds those more often.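 Percent growth is the endpoint: 0 to 100 indicates growth inhibition (40 means 60% inhibition), 0 means no net growth, and negative values indicate cell death.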 Unmarked numbers belong to inactive results. The source made the active and inactive calls. How the source made its calls: active means growth percent below 10; inactive means the rest.

Take `CC(=O)c1cc2c(N)c(C(=O)Nc3cncc4ccccc34)sc2nc1C`: the growth with HCT-15 colon is 95.4%; in the assay on HT29 colon, 107%; in the assay with SNB-75 CNS, 91.5%; in the assay with SNB-19 CNS it was 98.5%; with U251 CNS, 106%; with PC-3 prostate, 93.8%. Further, the growth in the assay on SK-MEL-5 melanoma was 98.5%; with UACC-62 melanoma, 76.1%; in the assay on LOX IMVI melanoma, 98.9%; in the assay on SK-MEL-28 melanoma, 102%; with SK-MEL-2 melanoma, 91.2%; in the assay on EKVX NSCLC, 100%. In addition, the growth is 95.3% with SN12C renal; 80.1% in the assay with UO-31 renal; 119% in the assay on TK-10 renal; 97.1% in the assay on ACHN renal; 83.8% in the assay on CAKI-1 renal; 104% with CCRF-CEM leukemia. Besides, the growth in the assay on MOLT-4 leukemia is 90.3%.
In the case of `CCOC(=O)c1c(C)nc2c(c1N)C(=O)C(=O)N2Cc1ccc(C(F)(F)F)cc1`, the growth in the assay with HCT-15 colon is 24.1%; in the assay with HT29 colon, 65.1%; in the assay on SNB-75 CNS it was 62.2%; with SNB-19 CNS, 59.3%; in the assay on U251 CNS it was 41%; in the assay on PC-3 prostate it was 43.7%. In addition, the growth was 66.7% with SK-MEL-5 melanoma; 42.8% in the assay on UACC-62 melanoma; 54.1% in the assay on LOX IMVI melanoma; 74.8% with SK-MEL-28 melanoma; 77% with SK-MEL-2 melanoma; 79.5% in the assay on EKVX NSCLC. The growth is 74.1% in the assay with SN12C renal; 54.1% with UO-31 renal; 107% with TK-10 renal; 69.7% in the assay with ACHN renal; 72.6% in the assay on A498 renal; 39.4% in the assay with CCRF-CEM leukemia. Further, the growth in the assay with MOLT-4 leukemia was 60.1%.
Regarding `CCCCCOc1ccc(/C=N/Nc2cc(C)nc3ccc(Br)cc23)cc1`, the growth with HCT-15 colon is -91.4% (active); in the assay on HT29 colon it was 4.52% (active); with SNB-75 CNS, 85.5%; in the assay with SNB-19 CNS, 43.2%; with U251 CNS, -65% (active); in the assay with PC-3 prostate, 27.3%. Moreover, the growth is 89.1% with SK-MEL-5 melanoma; 93.2% in the assay on UACC-62 melanoma; -92.9% (active) in the assay on LOX IMVI melanoma; -74.3% (active) with SK-MEL-28 melanoma; 105% in the assay with SK-MEL-2 melanoma; 76.3% in the assay on EKVX NSCLC. Also, the growth in the assay on SN12C renal is -88.8% (active); in the assay on UO-31 renal, -94.1% (active); in the assay on TK-10 renal, 19.1%; in the assay with ACHN renal, -26.2% (active); in the assay with CAKI-1 renal, 43.6%; with CCRF-CEM leukemia, 3.51% (active). The growth in the assay on MOLT-4 leukemia is -21.8% (active).
Take `[2H]C1([2H])NC([2H])([2H])C([2H])([2H])N(c2ccc(Nc3ncc4cc(C(=O)N(C)C)n(C5CCCC5)c4n3)nc2)C1([2H])[2H]`: the growth is 85% with HCT-15 colon; 34% in the assay with HT29 colon; 65.5% in the assay on SNB-75 CNS; 64.3% with SNB-19 CNS; 61.4% with U251 CNS; 62.3% in the assay with PC-3 prostate. Also, the growth was 78.3% with SK-MEL-5 melanoma; 78.7% in the assay with UACC-62 melanoma; 49.2% in the assay with LOX IMVI melanoma; 88.6% in the assay with SK-MEL-28 melanoma; 94.3% with SK-MEL-2 melanoma; 65.2% in the assay with EKVX NSCLC. Besides, the growth is 74.9% in the assay with SN12C renal; 61.2% in the assay on UO-31 renal; 43% with TK-10 renal; 57.4% in the assay on ACHN renal; 66.5% in the assay on A498 renal; 54.1% in the assay with CCRF-CEM leukemia. In addition, the growth in the assay on MOLT-4 leukemia is 8.74% (active).
For `CCCCCCCCCCN=C(N)N=C(N)N`, the growth was 71.1% with HCT-15 colon; 41.6% with HT29 colon; 3.65% (active) with SNB-75 CNS; 38.7% with SNB-19 CNS; 34.8% in the assay on U251 CNS; 22.1% with PC-3 prostate. For the same molecule, the growth in the assay with SK-MEL-5 melanoma was 4.63% (active); with UACC-62 melanoma, 37.2%; with LOX IMVI melanoma, 47.3%; in the assay with SK-MEL-28 melanoma, 63.3%; in the assay on SK-MEL-2 melanoma, 75.8%; in the assay on EKVX NSCLC it was 38.8%. Moreover, the growth in the assay with SN12C renal was 9.21% (active); with UO-31 renal, 43.1%; with TK-10 renal, 40.8%; in the assay on CAKI-1 renal it was 43.4%; in the assay with A498 renal it was 54.9%; in the assay with CCRF-CEM leukemia, 35.7%. In the assay with MOLT-4 leukemia, the growth is 30.8%.
On to `Cc1cc(C)c(C=O)c(C)c1`, for which the growth with HCT-15 colon was 107%; with HT29 colon it was 98.8%; in the assay on SNB-75 CNS, 83%; in the assay on SNB-19 CNS, 102%; in the assay on U251 CNS, 101%; in the assay with PC-3 prostate it was 79.9%. In addition, the growth in the assay on SK-MEL-5 melanoma is 99.8%; in the assay on UACC-62 melanoma, 108%; with LOX IMVI melanoma, 96.8%; in the assay with SK-MEL-28 melanoma, 110%; in the assay with SK-MEL-2 melanoma, 106%; in the assay with EKVX NSCLC it was 101%. In addition, the growth in the assay on SN12C renal was 103%; in the assay with UO-31 renal, 86.3%; with TK-10 renal, 103%; in the assay with CAKI-1 renal, 94.1%; in the assay with A498 renal, 102%; with CCRF-CEM leukemia it was 78.6%. In addition, the growth with MOLT-4 leukemia was 85%.
Consider `O=C(OCc1nc2nc(Cl)nc(N3CCOCC3)c2[nH]1)n1ccnc1`, for which the growth is -35.2% (active) in the assay on HCT-15 colon; -55.2% (active) with HT29 colon; -14.2% (active) in the assay with SNB-75 CNS; 62.9% in the assay on SNB-19 CNS; 1.06% (active) with U251 CNS; -24.5% (active) in the assay on PC-3 prostate. Moreover, the growth with SK-MEL-5 melanoma is 20.1%; in the assay with UACC-62 melanoma, -80.4% (active); with LOX IMVI melanoma, -77.1% (active); in the assay on SK-MEL-28 melanoma it was -36.5% (active); with SK-MEL-2 melanoma it was -67.1% (active); in the assay on EKVX NSCLC, 62.1%. Besides, the growth in the assay with SN12C renal is 8.48% (active); with UO-31 renal, -81% (active); in the assay with TK-10 renal it was -77.4% (active); in the assay with CAKI-1 renal, -68.8% (active); in the assay with A498 renal, -4.23% (active); with CCRF-CEM leukemia it was -12% (active). Further, the growth in the assay on MOLT-4 leukemia was 9.71% (active).
Consider `CS(=O)(=O)OCCN(CCOS(C)(=O)=O)c1ccc(/C=N/Nc2ccc([N+](=O)[O-])cc2[N+](=O)[O-])cc1`, for which the growth in the assay with HCT-15 colon was 100%; in the assay with HT29 colon, 85.9%; with SNB-75 CNS, 77.2%; in the assay on SNB-19 CNS it was 82.7%; in the assay with U251 CNS, 76%; in the assay with PC-3 prostate, 67.3%. The growth in the assay with SK-MEL-5 melanoma was 89.2%; in the assay with UACC-62 melanoma, 78%; with LOX IMVI melanoma, 63.5%; with SK-MEL-28 melanoma, 95.7%; in the assay on SK-MEL-2 melanoma, 118%; with EKVX NSCLC, 81.7%. For the same molecule, the growth with SN12C renal was 77.6%; in the assay with UO-31 renal, 88.9%; with TK-10 renal, 112%; in the assay on CAKI-1 renal, 70.4%; in the assay on CCRF-CEM leukemia, 55.5%; in the assay on MOLT-4 leukemia it was 88.4%.

The values are drawn from PubChem BioAssay (NCI).
